Unmarked numbers belong to inactive results. Active and inactive are the calls of the source. Unless noted, calls follow the shape of the dose curve; as a rule, active = well fitted curve in the direction sought with a large enough effect in the repeat runs; inconclusive = weak or mixed curves; inactive = no such curve, though single readings can be large; an effect the other way counts as inactive or inconclusive.
What was measured:
[1] = qHTS assay for identifying genotoxic compounds that show differential cytotoxicity against isogenic chicken DT40 cell lines with known DNA damage response pathways - Rad54/Ku70 mutant cell line (AID 743015); also: nearly all actives have a fitted effect of over 60% in size; also: potency is read from the fitted curve at half-maximal effect
[2] = qHTS assay to identify small molecule antagonists of the androgen receptor (AR) signaling pathway - cell viability counter screen (AID 743033; also: nearly all actives have a fitted effect of over 45% in size; also: potency is read from the fitted curve at half-maximal effect)
[3] = target: Androgen receptor (Homo sapiens) (UniProt P10275); test: qHTS assay to identify small molecule antagonists of the androgen receptor (AR) signaling pathway (AID 743035; active = well fitted inhibition curve with a large enough effect in the signal ratio in the repeat runs, not every such curve was filed as active; inconclusive = weak or mixed curves, or effect the other way; inactive = no such curve, though single readings can be large or run the other way; the % refers to the signal ratio; also: potency is read from the fitted curve at half-maximal effect)
Androgen receptor (Homo sapiens), sequence (P10275 whole entry, looked up): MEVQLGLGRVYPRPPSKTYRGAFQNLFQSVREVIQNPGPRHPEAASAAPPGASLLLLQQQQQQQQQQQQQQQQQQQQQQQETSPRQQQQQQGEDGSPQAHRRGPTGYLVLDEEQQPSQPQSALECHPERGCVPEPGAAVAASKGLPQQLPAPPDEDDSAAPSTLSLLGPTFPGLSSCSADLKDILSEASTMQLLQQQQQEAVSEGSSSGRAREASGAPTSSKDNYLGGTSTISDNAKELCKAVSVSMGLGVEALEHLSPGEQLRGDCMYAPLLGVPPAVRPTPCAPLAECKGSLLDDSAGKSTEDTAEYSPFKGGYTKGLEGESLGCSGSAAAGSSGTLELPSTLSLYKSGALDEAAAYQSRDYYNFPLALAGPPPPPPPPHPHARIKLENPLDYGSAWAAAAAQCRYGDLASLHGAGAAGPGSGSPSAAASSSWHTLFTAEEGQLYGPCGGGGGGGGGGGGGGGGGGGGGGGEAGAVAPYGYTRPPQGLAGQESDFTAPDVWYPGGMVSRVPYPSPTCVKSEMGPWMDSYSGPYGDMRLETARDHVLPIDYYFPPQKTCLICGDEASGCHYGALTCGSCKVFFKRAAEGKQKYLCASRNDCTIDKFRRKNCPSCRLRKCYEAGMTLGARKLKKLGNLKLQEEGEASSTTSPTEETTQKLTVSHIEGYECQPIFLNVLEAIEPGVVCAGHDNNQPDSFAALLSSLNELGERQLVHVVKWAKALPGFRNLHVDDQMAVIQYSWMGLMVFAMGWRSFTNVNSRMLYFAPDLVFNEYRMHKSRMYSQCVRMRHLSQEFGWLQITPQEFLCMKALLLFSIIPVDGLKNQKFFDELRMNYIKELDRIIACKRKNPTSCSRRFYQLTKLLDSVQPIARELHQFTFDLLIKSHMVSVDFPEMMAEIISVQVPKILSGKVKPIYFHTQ
Method in brief: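 Fluorescence from a beta-lactamase FRET substrate (LiveBLAzer B/G, 2 h, room temperature) measured inhibition of R1881-stimulated signaling in GeneBLAzer AR-UAS-bla HEK293 cells exposed to compound for 16 h at 37C.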

[4] = target: Androgen receptor (Homo sapiens) (UniProt P10275); test: qHTS assay to identify small molecule agonists of the androgen receptor (AR) signaling pathway using the MDA cell line (AID 743040; also: nearly all actives have a fitted effect of over 20% in size; also: potency is read from the fitted curve at half-maximal effect)
Method in brief: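 MDA-kb2 breast carcinoma cells carrying MMTV-luciferase (responsive to AR and GR), plated 5 h then treated 16 h with compounds at 37C, 0% CO2. Read-out was ONE-Glo luminescence after 30 min at room temperature.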

[5] = qHTS assay to identify small molecule antagonists of the androgen receptor (AR) signaling pathway using the MDA cell line - cell viability counter screen (AID 743041; also: nearly all actives have a fitted effect of over 45% in size; also: potency is read from the fitted curve at half-maximal effect)
Method in brief: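 MDA-kb2 AR-luc cells (MMTV-luciferase, AR/GR responsive) treated with compounds plus R1881 agonist for 16 h at 37C. CellTiter-Fluor added at 15.5 h; fluorescence read after 30 min in the same wells.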

[6] = target: Androgen receptor (Homo sapiens) (UniProt P10275); test: qHTS assay to identify small molecule antagonists of the androgen receptor (AR) signaling pathway using the MDA cell line (AID 743042; also: nearly all actives have a fitted effect of over 55% in size; also: potency is read from the fitted curve at half-maximal effect)
Method in brief: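 MDA-kb2 breast carcinoma cells carrying MMTV-luciferase (AR/GR responsive) were co-treated with compounds and the agonist R1881 for 16 h at 37C. Inhibition read as ONE-Glo luminescence; CellTiter-Fluor fluorescence measured in parallel for cytotoxicity.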

[7] = qHTS assay to identify small molecule antagonists of the thyroid receptor (TR) signaling pathway - cell viability counter screen (AID 743064); also: nearly all actives have a fitted effect of over 50% in size; also: potency is read from the fitted curve at half-maximal effect
Method in brief: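 Same-well viability check: GH3.TRE-Luc cells stimulated with 1 nM T3 alongside test compound for 23.5 h, followed by CellTiter-Fluor fluorescence.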

[8] = qHTS assay to identify small molecule antagonists of the thyroid receptor (TR) signaling pathway (AID 743065); also: potency is read from the fitted curve at half-maximal effect; nearly all actives have a fitted effect of over 55% in size
Method in brief: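 GH3.TRE-Luc rat pituitary cells (two TREs driving luciferase) were dosed with compound, then stimulated with 1 nM T3 (final) for 23.5 h at 37 C. ONE-Glo luminescence was the read-out, with CellTiter-Fluor fluorescence as the cytotoxicity counter-screen.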

[9] = tested on: thyroid hormone receptor (rat, GH3 cells); test: qHTS assay to identify small molecule agonists of the thyroid receptor (TR) signaling pathway (AID 743066; calls by dose curve; also: % is scaled to controls: 0 for no effect and ±100 for the full control effect)
[10] = qHTS assay to identify small molecule antagonists of the estrogen receptor alpha (ER-alpha) signaling pathway - cell viability counter screen (AID 743074; calls by dose curve;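 also: HEK293 cells carrying ER-alpha-UAS-bla reporter stimulated with 17beta-estradiol; nearly all actives have a fitted effect of over 45% in size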; also: potency is read from the fitted curve at half-maximal effect)
[11] = qHTS assay to identify small molecule antagonists of the estrogen receptor alpha (ER-alpha) signaling pathway using the BG1 cell line - cell viability counter screen (AID 743081);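 also: compound given together with 17beta-estradiol as the ER stimulus; nearly all actives have a fitted effect of over 45% in size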; also: potency is read from the fitted curve at half-maximal effect
Aromatase (Homo sapiens) = Aromatase (Homo sapiens) (UniProt P11511); test: qHTS assay to identify aromatase inhibitors (AID 743083); also: nearly all actives have a fitted effect of over 55% in size; also: potency is read from the fitted curve at half-maximal effect
Aromatase (Homo sapiens), sequence (P11511 whole entry, looked up): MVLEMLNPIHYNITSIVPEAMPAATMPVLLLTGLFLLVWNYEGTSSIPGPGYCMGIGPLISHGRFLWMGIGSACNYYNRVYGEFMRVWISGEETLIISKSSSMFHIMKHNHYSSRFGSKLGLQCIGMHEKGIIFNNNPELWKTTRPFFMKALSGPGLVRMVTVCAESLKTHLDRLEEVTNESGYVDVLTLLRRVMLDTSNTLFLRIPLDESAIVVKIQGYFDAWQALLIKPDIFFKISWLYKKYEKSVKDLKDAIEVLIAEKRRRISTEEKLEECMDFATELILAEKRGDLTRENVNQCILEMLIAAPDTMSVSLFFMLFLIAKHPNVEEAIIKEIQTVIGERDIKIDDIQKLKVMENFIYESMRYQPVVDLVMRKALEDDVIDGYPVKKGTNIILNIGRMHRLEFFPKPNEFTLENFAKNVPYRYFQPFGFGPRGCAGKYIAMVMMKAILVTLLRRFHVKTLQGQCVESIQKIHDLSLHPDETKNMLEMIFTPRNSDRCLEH

[12] = qHTS assay to identify aromatase inhibitors - cell viability counter screen (AID 743084);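 also: cells stimulated with testosterone during compound exposure; nearly all actives have a fitted effect of over 55% in size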; also: potency is read from the fitted curve at half-maximal effect
[13] = qHTS assay for identifying genotoxic compounds that show differential cytotoxicity against isogenic chicken DT40 cell lines with known DNA damage response pathways - wild type cell line (AID 743012); also: nearly all actives have a fitted effect of over 60% in size; also: potency is read from the fitted curve at half-maximal effect
Method in brief: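 Wild type DT40, 300 cells/well, ~0.5 h settle at 37 C/5% CO2; compounds in DMSO added by pintool; 40 h at 37 C/5% CO2; CellTiter-Glo, 30 min RT; luminescence.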

[14] = qHTS assay for identifying genotoxic compounds that show differential cytotoxicity against isogenic chicken DT40 cell lines with known DNA damage response pathways - Rev3 mutant cell line (AID 743014); also: nearly all actives have a fitted effect of over 55% in size; also: potency is read from the fitted curve at half-maximal effect
[15] = target: Estrogen receptor (Homo sapiens) (UniProt P03372); test: qHTS assay to identify small molecule agonists of the estrogen receptor alpha (ER-alpha) signaling pathway (AID 743075; calls by dose curve; also: % is scaled to controls: 0 for no effect and ±100 for the full control effect); details: HEK293 ER-alpha-UAS-bla, beta-lactamase FRET ratio, 18 h; activation: at 70.1 µM (top of the series)
Estrogen receptor (Homo sapiens), sequence (P03372 whole entry, looked up): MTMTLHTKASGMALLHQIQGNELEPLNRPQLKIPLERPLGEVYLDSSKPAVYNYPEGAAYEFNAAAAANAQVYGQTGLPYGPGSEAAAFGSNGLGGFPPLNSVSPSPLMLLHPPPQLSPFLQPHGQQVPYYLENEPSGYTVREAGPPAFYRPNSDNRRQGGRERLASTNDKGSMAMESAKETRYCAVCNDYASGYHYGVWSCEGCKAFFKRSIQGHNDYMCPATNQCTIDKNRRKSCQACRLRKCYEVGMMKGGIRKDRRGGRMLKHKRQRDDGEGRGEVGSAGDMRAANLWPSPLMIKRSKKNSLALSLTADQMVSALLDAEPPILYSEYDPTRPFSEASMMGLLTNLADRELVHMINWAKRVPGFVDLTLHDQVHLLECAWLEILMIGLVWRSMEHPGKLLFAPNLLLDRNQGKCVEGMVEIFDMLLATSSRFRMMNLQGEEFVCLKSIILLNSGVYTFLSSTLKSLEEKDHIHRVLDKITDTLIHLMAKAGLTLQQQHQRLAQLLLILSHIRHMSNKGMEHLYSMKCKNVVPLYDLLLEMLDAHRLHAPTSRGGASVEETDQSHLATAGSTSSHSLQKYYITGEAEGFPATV

[16] = qHTS assay to identify small molecule antagonists of the estrogen receptor alpha (ER-alpha) signaling pathway using the BG1 cell line (AID 743080; calls by dose curve;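 also: BG1 cells stimulated with 17beta-estradiol alongside compound; nearly all actives have a fitted effect of over 25% in size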; also: potency is read from the fitted curve at half-maximal effect)
Method in brief: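 Luminescence from a 4×ERE-luciferase reporter in BG1-Luc-4E2 cells served as read-out. Cells, pre-cultured 5 days in stripped-serum phenol-red-free medium, were exposed to compound with 17beta-estradiol co-stimulation for 21.5 h at 37 C.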

[17] = target: Estrogen receptor (Homo sapiens) (UniProt P03372); test: qHTS assay to identify small molecule antagonists of the estrogen receptor alpha (ER-alpha) signaling pathway (AID 743069; active = well fitted curve in the direction sought with a large enough effect in the signal ratio in the repeat runs, not every such curve was filed as active; inconclusive = weak or mixed curves, or effect the other way; inactive = no such curve, though single readings can be large or run the other way; the % refers to the signal ratio; also: potency is read from the fitted curve at half-maximal effect)
Method in brief: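 HEK293 ER-alpha-UAS-bla GripTite cells, held overnight in 2% charcoal-stripped FBS, 5,000 cells/well, preincubated 4 h, then compound plus 17beta-estradiol for 18 h at 37C. Beta-lactamase read by LiveBLAzer B/G FRET substrate, 2 h at room temperature.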

[18] = target: Estrogen receptor (Homo sapiens) (UniProt P03372); test: qHTS assay to identify small molecule agonists of the estrogen receptor alpha (ER-alpha) signaling pathway using the BG1 cell line (AID 743079); details: BG1Luc4E2 cells, ERE-luciferase agonist, 22 h; for activation: at 70.3 µM (top of the series); also: potency is read from the fitted curve at half-maximal effect; as to activation: % is scaled to controls: 0 for no effect and ±100 for the full control effect; as to all read-outs here: nearly all actives have a fitted effect of over 20% in size

SMILES | Potency [1] | Potency [2] | Potency [3] | Potency [4] | Potency [5] | Potency [6] | Potency [7] | Potency [8] | Potency [9] | Potency [10] | Potency [11] | Potency (Aromatase (Homo sapiens)) | Potency [12] | Potency [13] | Potency [14] | Potency [15] | Potency [16] | Potency [17] | activation [18] [%] | Potency [18]
CC(C)OC(=O)c1cc2c(OCC(O)CNC(C)(C)C)cccc2[nH]1 (stereo unspecified) | 26.6 µM (active) | inactive | inactive | inactive | inactive | inactive | 13.3 µM (active) | 21.1 µM (active) | inactive | inactive | inactive | inactive | inactive |  |  |  |  |  |  | 
CCCC(=O)OC[C@@H](OC(=O)CCC)[C@@H](OC(=O)CCC)[C@H](Cn1c2nc(=O)[nH]c(=O)c-2nc2cc(C)c(C)cc21)OC(=O)CCC | 10.6 µM (active) | inactive | inactive | 5.31 µM (active) |  | 23.7 µM (active) |  | 21.1 µM (active) | inactive | inactive |  | inactive | inactive | 11.9 µM (active) | 13.3 µM (active) | inactive | 29.8 µM (active) |  |  | 
O=C(Nc1cccc([N+](=O)[O-])c1)c1cc2ccccc2cc1O | 2.17 µM (active) | 1.38 µM (active) |  | inactive | 10.9 µM (active) | 6.86 µM (active) | 1.72 µM (active) | 0.864 µM (active) | inactive | 49 µM (active) |  | 2.73 µM (active) |  | 2.17 µM (active) | 2.17 µM (active) | inactive | 8.63 µM (active) |  |  | 
CCc1cc(Cc2cc(CC)c(N)c(CC)c2)cc(CC)c1N | 54.5 µM (active) | inactive |  |  | inactive |  | 68.6 µM (active) | 48.6 µM (active) |  |  | inactive |  | inactive | 61.1 µM (active) |  | inactive | 61.1 µM (active) | 38.9 µM [inconclusive] (active) |  | 
COc1ccc(-c2ccc3cc(C(=O)O)ccc3c2)cc1C12CC3CC(CC(C3)C1)C2 | inactive | inactive |  |  | inactive |  | 1.68 µM (active) | 1.33 µM (active) | inactive | inactive | inactive |  | inactive |  |  | inactive | 0.376 µM (active) | 7.56 µM [inconclusive] (active) | -4.61 | 
CSc1ccc(/C=C2/C(C)=C(CC(=O)O)c3cc(F)ccc32)cc1 | inactive |  | inactive | inactive |  | inactive |  |  | inactive |  | inactive | inactive | inactive | inactive | inactive | inactive | inactive |  | -0.897 | 
N=C1C=CC(=C(c2ccc(N)cc2)c2ccc(N)cc2)C=C1 |  | 15.5 µM (active) | 2.19 µM (active) | inactive | 15.4 µM (active) | 2.43 µM (active) | 9.69 µM (active) |  |  | 1.38 µM (active) | 13.7 µM (active) | 4.86 µM (active) | 8.63 µM (active) | 9.69 µM (active) | 6.86 µM (active) |  |  |  |  | 
CCCCCCC[N+](CC)(CC)CCCCc1ccc(Cl)cc1 | 1.27 µM (active) | inactive |  |  |  |  | inactive | 12.7 µM (active) | inactive | 8.11 µM (active) | inactive |  | inactive | 1.01 µM (active) | 1.43 µM (active) | inactive |  |  |  | 
Oc1c(Cl)cc(Cl)c2cccnc12 |  | inactive |  |  |  |  | 9.44 µM (active) | 6.68 µM (active) |  |  | inactive | 11.9 µM (active) | inactive | 3.76 µM (active) | 3.76 µM (active) |  | 21.1 µM (active) |  |  | 
Cc1cc(O)c(Cl)c(C)c1Cl | 17.2 µM (active) | 27.5 µM (active) |  | inactive |  | 54.5 µM (active) | 17.2 µM (active) | 24.3 µM (active) | inactive |  | inactive | 48.6 µM (active) | 61.1 µM (active) | 24.3 µM (active) | 24.3 µM (active) | inactive |  |  |  | 
CCCCN(CCCC)c1ccc(C(=O)c2ccccc2C(=O)O)c(O)c1 |  | inactive | 39.3 µM (active) | inactive | inactive |  | 55 µM (active) | 55 µM (active) | inactive | 49.4 µM (active) | inactive | inactive | inactive |  | inactive |  |  |  |  | 
CCCCCCCCCOC(=O)c1ccc(O)cc1 | 19.1 µM (active) |  | 24.2 µM (active) | inactive |  |  |  |  | inactive |  | inactive | 30.2 µM (active) | 30.2 µM (active) |  | 19.1 µM (active) |  |  |  |  | 
Nc1ccc2c3c(cccc13)-c1ccccc1-2 | 55 µM (active) | inactive |  | inactive |  | inactive |  | 43.7 µM (active) | inactive |  |  |  |  | 61.8 µM (active) |  |  |  |  |  | 8.72 µM (active)

Source: PubChem BioAssay (Tox21)
